Hit rate of the full screen: of about 71,000 compounds, about 35 (0.05%) were called active. Calls follow the shape of the dose curve; as a rule, active = well fitted curve in the direction sought with a large enough effect; inconclusive = small, poorly fitted or top-dose-only effect, or effect the other way; inactive = flat fitted curve, though single readings scatter. The list is a sample of the results.
Biological target: tRNA threonylcarbamoyladenosine biosynthesis protein TsaE (Escherichia coli (strain K12)) (UniProt P0AF67)
Experiment: qHTS Assay for Inhibitors of YjeE
Details: purified YjeE enzyme, qHTS inhibition assay
Experimental: NIH Molecular Libraries Screening Centers Network [MLSCN]
NIH Chemical Genomics Center [NCGC]
Assay Provider: Eric Brown, McMaster University
YjeE is an essential E.coli protein of unknown function that binds adenosine diphosphate (ADP). A complex of YjeE and BODIPY Texas Red-labeled ADP probe (Invitrogen, catalog number A22359) is incubated with library members. Inhibitors of YjeE-ADP binding are detected by a decrease in the fluorescence polarization (FP) of the fluorophore. Purified YjeE was supplied by Chand Mangat and Eric Brown, McMaster University.
NCGC Assay Protocol Summary:
2 uM probe/10 uM YjeE in columns 1, 2, 5-48. Titration of ADP control (from 40 mM, then 1:2) pin-transferred to top half of column 2. Column 1 and bottom half of column 2 are neutral.
Two and a half uL of reagents were dispensed to 1536-well Greiner black plates. Compounds and controls (20 nL) were transferred via Kalypsys PinTool. The plates were incubated for 15 min at room temperature, and then read on ViewLux (Perkin-Elmer) High-throughput CCD imager using BODIPY polarization filter set and 30 seconds exposure time. During dispense, reagent bottle was kept submerged into 4 deg C water bath and all liquid lines were covered with aluminum foil to minimize probe and protein degradation.
Keywords: NIH Roadmap, MLSCN, MLI, MLSMR, qHTS, NCGC, YjeE

outcome, inactive:
CCc1ccc(Nc2ncc3c(n2)CC(c2ccco2)CC3=O)cc1 (stereo not given)
COc1ccc(CN(C(=O)c2cccs2)c2nccs2)cc1OC
Cc1ccc(C(=O)CS(C)(=O)=O)cc1
CC(C)C(=O)N1CCN(CCN=CC2=C(O)CC(c3ccco3)CC2=O)CC1 (stereo not given)
COc1cccc(N2CCN(C(=O)C3CCCN(S(=O)(=O)c4cnc[nH]4)C3)CC2)c1 (stereo not given)
O=C(Nc1c(C(=O)N2CCCCC2)cnn1-c1ccccc1)c1ccco1
COc1ncc2nc(-c3ccc(Cl)cc3)c(=O)n(-c3ccccc3)c2n1
COc1cc2[nH]c(=S)n(Cc3ccc(C)o3)c(=O)c2cc1OC
CCC(C)(C)N=C(NC#N)Nc1cccnc1
C[C@@H](Nc1nc(-c2ccccc2)nc2c1oc1ccccc12)C(=O)O
Cc1ccc(N(CC(O)CN2CCCC2)S(=O)(=O)c2ccccc2)cc1 (stereo not given)
COc1ccc(N2C(=O)CC(N3CCC(C(N)=O)CC3)C2=O)cc1 (stereo not given)
CCCCCCn1c(CN2CCCC(C)C2)nc2c1c(=O)n(C)c(=O)n2C (stereo not given)
O=NO
Cc1ccc(S(=O)(=O)NC(=O)NN2C[C@H]3CCC[C@@H]3C2)cc1
CCCn1c(=O)c(-c2ccccc2)c(O)c2ccccc21
CC(C)CC1(C(=O)NCc2ccccn2)C=CCN1C(=O)c1ccccc1 (stereo not given)
COCCOC(=O)C1=C(C)Nc2nc(C)nn2C1c1ccccc1 (stereo not given)
CCCC(=O)Nc1nnc(CC(=O)OCC)s1
O=C(O)[C@@H](S)[C@H](S)C(=O)O
